# Compounds with a hit are over-represented: about 4.2% of the library has one in this group of screens.
# NALP1 yeast inh – NALP1 inhibition; S. cerevisiae NALP1/ASC/caspase-1 growth, X-gal OD620, 72 h; inhibition, % at 10 µM; hit rate 0.61% among 280,000; AID 2071; in the data active = inhibition mostly above about 24%, no sharp cut-off; inactive = mostly below about 32%
# V-ATPase pH – regulators of yeast V-ATPase proton transport; S. cerevisiae, pHLuorin cytosolic pH fluorescence; response, % at 10 µM; hit rate 0.37% among 350,000; AID 504577; in the data active = response mostly above about 7.3%, no sharp cut-off; inactive = mostly below about 5.4%; also: actives read high
# TIM10 inh – TIM10 yeast growth inhibition; S. cerevisiae TIM10 strain growth, BacTiter-Glo luminescence, 24 h; inhibition, % at 10 µM; hit rate 1.4% among 330,000; AID 463195;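 active = inhibition of 40% or more at the single tested concentration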;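 also: wild-type TIM10 isogenic control strain grown at permissive 25 °C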
# tim23-1 inh – inhibits growth of tim23-1 mutant yeast; inhibition, % at 20 µM; S. cerevisiae tim23-1 growth, BacTiter-Glo luminescence, 24 h; AID 463212; hit rate 1.3% among 330,000;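 active = growth inhibition of the mutant yeast at or above 50%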;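 also: temperature-sensitive mutant grown at 25 °C; plate controls were DMSO-treated mutant yeast for no effect and medium wells lacking yeast for full effect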
# NLRP3 yeast inh – NALP3 inhibition in yeast; Yeast reconstituted NLRP3/ASC/caspase-1, beta-gal luminescence, 24 h; inhibition, % at 10 µM; hit rate 0.39% among 330,000; AID 2825;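 active = inhibition of 50% or more; inactive = inhibition below 50%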;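 also: plate controls were induced DMSO wells for no effect and uninduced yeast grown without galactose for full effect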
# tim10-1 inh – inhibits growth of tim10-1 mutant yeast; S. cerevisiae tim10-1 ts strain growth, BacTiter-Glo, 24 h; inhibition, % at 20 µM; hit rate 2.2% among 330,000; AID 463190;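 active = inhibition of at least 40%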;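 also: mutant grown at 25 °C; 0% = DMSO wells with yeast and 100% = wells holding no yeast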
# tim10-1 conf – confirmation of tim10-1 mutant yeast growth inhibitors; shares compounds with tim10-1 inh; inhibition, % at 20 µM; S. cerevisiae tim10-1 ts strain growth, BacTiter-Glo, 24 h; hit rate 56% among 7,400;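 active = inhibition of yeast growth at or above a set limit in either of two repeat tests at 20 µM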;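 also: tim10-1 mutant grown at permissive 25 °C to find synthetic lethal compounds; 0% = DMSO yeast wells and 100% = medium wells without yeast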
# TIM10 conf – confirmation of TIM10 yeast growth inhibitors. shares compounds with TIM10 inh. S. cerevisiae tim10 strain growth, BacTiter-Glo luminescence, 24 h. inhibition, % at 10 µM. hit rate 63% among 4,600. AID 463215;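 active = inhibition of yeast growth at or above a set limit in either of two replicates at 10 µM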;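 also: this counterscreen used the strain with wild-type TIM10; 0% = yeast with DMSO and 100% = medium wells lacking yeast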
# tim23-1 confirm – tim23-1 yeast growth inhibition, confirmed | shares compounds with tim23-1 inh | S. cerevisiae tim23-1 growth, BacTiter-Glo luminescence, 24 h | inhibition, % at 20 µM | hit rate 83% among 4,400 | AID 463218;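 active = inhibition above about 39% in either of two replicate wells at 20 µM, limit read from the data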;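 also: temperature-sensitive tim23-1 mutant grown at 25 °C; 0% = DMSO wells with yeast and 100% = medium wells without yeast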
# An asterisk follows results filed as active; · = not tested or not shown.
SMILES,NALP1 yeast inh,V-ATPase pH,TIM10 inh,tim23-1 inh,NLRP3 yeast inh,tim10-1 inh,tim10-1 conf,TIM10 conf,tim23-1 confirm
CCCCCCC(=O)N/N=C/c1ccc(Br)cc1,23.3,3.3,34.3,72.6*,6.4,50.5*,32.6*,·,72.9*
NS(=O)(=O)c1ccc(NC(=O)CN2CCCCC2)cc1,28.8,-1.9,0.3,7.4,0.3,11.7,·,·,·
Cc1cc(NC(=S)Nc2ccc(C)c(Cl)c2)n[nH]1,9.1,1.9,28.5,51.2*,23.4,46.5*,27.4,·,39.0*
Cc1ccc(-c2cc(-c3ccc(F)cc3)n[nH]2)c(O)c1,4.9,-0.2,22.6,60.9*,24.8,40.6*,45.5*,·,51.0*
Cc1ccc(CNC(=O)Cc2csc(Nc3nc(=S)[nH]c4ccccc34)n2)cc1,15.4,·,3.6,3.8,24.8,40.0,25.6,·,·
CNC(=S)Nc1ccc(C23CC4CC(CC(C4)C2)C3)cc1,28.5,0.6,50.2*,62.8*,36.5,61.8*,47.8*,39.4*,78.8*
CNc1nc(N/N=C/c2ccc([N+](=O)[O-])cc2)nc(Nc2ccccc2)n1,21.3,1.5,24.8,28.2,45.6,10.8,·,·,·
CCc1cccc(CC)c1NC(=S)NCCc1c(C)[nH]c2ccc(C)cc12,21.6,6.6,46.4*,46.4,12.5,45.3*,42.5*,45.6*,·
Cc1cc2n(n1)C(c1ccc(O)cc1)Nc1ccccc1-2 (centres undefined),17.7,-0.6,54.6*,50.4*,9.4,54.1*,46.5*,48.5*,53.9*
COc1ccc(-c2n[nH]c(C)c2-c2cnn(-c3ccccc3)c2)c(O)c1,-73.3,1.6,50.0*,59.9*,20.7,51.3*,41.7*,44.0*,49.8*
CC(C)n1nc(C(=O)Nc2nnc(C3CC3)s2)c2ccccc2c1=O,-0.3,1.4,14.8,31.0,4.4,14.6,·,·,·
Cn1ncc2c(O/N=C(\N)c3ccc(C(F)(F)F)cc3)ncnc21,·,0.2,74.3*,79.3*,15.0,52.1*,24.6,84.9*,52.2*
Cc1nc2sc(C(c3cccc(F)c3)N3CCC(C)CC3)c(O)n2n1 (centres undefined),4.4,-3.3,2.0,10.0,10.4,13.3,·,·,·
Cc1cc(C)cc(N=Cc2ccc([N+](=O)[O-])s2)c1,34.1,112.0*,83.0*,55.0*,19.2,56.1*,70.6*,85.8*,73.8*
Cc1cccc2cc(CN(C(=O)c3cccc([N+](=O)[O-])c3)C(C)C)c(=O)[nH]c12,-10.9,-3.6,-13.1,3.8,20.6,-5.4,·,·,·
O=c1oc2c(-c3cccc(F)c3)cc(O)cc2s1,16.0,-4.4,-15.4,56.9*,20.3,51.8*,47.9*,·,56.0*
CC1CCCCC1NC(=O)/C(C#N)=C/c1ccccc1F (centres undefined),62.0,-1.2,85.4*,83.8*,20.6,88.9*,86.8*,88.4*,83.9*
Cc1ccc(C(=O)/C=C/c2ccc3ncccc3c2)cc1,5.7,-3.6,51.6*,68.9*,36.2,52.6*,52.3*,50.3*,46.8*
O=C(C[C@H]1C[C@H](C(=O)N2CCOCC2)[C@@]2(CCC3CCCC3)c3[nH]c4ccc(Cl)cc4c3CCN2C1=O)NCCN1CCOCC1,·,1.1,9.4,42.8,·,25.0,·,·,·
COc1ccc(/C=C/C(=O)c2c(O)ccc3c(C)cc(=O)oc23)cc1,50.4,11.6,55.3*,50.1*,15.7,51.1*,46.9*,57.1*,60.2*
COc1ccc(C2CC2/C(C)=N/OC(=O)c2cccs2)cc1 (centres undefined),10.0,-0.8,64.6*,77.8*,29.8,66.2*,44.8*,86.2*,81.1*
Cc1nc2sc(-c3ccccc3)cc2c(=O)n1N,-2.6,-2.2,-7.8,13.4,25.6,28.2,·,·,·
COc1ccc(C(=O)CCC(=O)N2CCN(c3ccc([N+](=O)[O-])cc3)CC2)cc1,23.5,-0.8,10.3,-8.3,9.0,14.2,·,·,·
COc1ccc(OC)c(NC(=O)c2cc3c(cc2Cl)N2CCCCCC2=NS3(=O)=O)c1,·,-1.3,-3.1,10.6,11.7,-5.2,·,·,·
Cc1cc(C)nc(N(C#N)Cc2ccccc2)n1,27.9,-2.5,-22.7,-6.7,-4.7,8.7,·,·,·
SMILES,NALP1 yeast inh,V-ATPase pH,TIM10 inh,tim23-1 inh,NLRP3 yeast inh,tim10-1 inh,tim10-1 conf,TIM10 conf,tim23-1 confirm
N#C/C(=C\c1c(F)cccc1Cl)C(=O)NC1CC1,-8.9,-5.3,60.9*,85.1*,26.7,73.7*,61.2*,66.0*,81.0*
COc1ccc2[nH]c(C)c(CCNC(=S)Nc3cccc(C)c3)c2c1,8.2,-1.4,13.2,17.3,18.7,21.1,·,·,·
N#Cc1ccc(C=NN2CCCCCC2)cc1,·,-0.8,·,·,·,·,·,·,·
O=C(Nc1cccc(Cl)c1)c1ccc(Cn2cc(Cl)cn2)cc1,39.9,-0.7,73.3*,68.4*,49.8,59.9*,47.0*,16.9,76.0*
CC1=C/C(=C\c2ccc3c(c2)OCO3)C(=O)S1,0.5,8.5,46.0*,53.2*,-9.1,48.0*,39.4*,39.8*,20.4
Cc1cc(C)nc(Sc2ccc(C=O)cc2[N+](=O)[O-])n1,1.9,-1.0,11.2,15.1,0.9,19.3,·,·,·
C/C(=N\NC(=O)c1ccccc1NC(=O)c1ccc(Cl)cc1)c1ccncc1,9.6,-3.7,95.5*,95.0*,1.1,96.2*,97.2*,95.8*,100.4*
CC(C)Cn1nc(C(=O)Nc2nnc(C3CC3)s2)c2ccccc2c1=O,·,3.8,20.1,52.0*,26.2,47.3*,29.1*,·,41.2*
CCCn1c(=O)c(C(=O)OCC)c(O)c2cc(Br)ccc21,7.8,-6.3,-2.1,19.3,22.6,16.7,·,·,·
O=C(Nc1ccccc1Cl)c1ccc([N+](=O)[O-])o1,12.4,4.3,48.0*,67.1*,24.1,49.9*,55.7*,56.8*,67.7*
COc1ccc(-c2nnc(SC3CCOC3=O)n2C2CCCCC2)cc1OC (centres undefined),16.6,0.8,5.3,-5.2,7.0,13.1,·,·,·
COc1ccc(/C=C/C(=O)Nc2cccc(S(=O)(=O)NC3=NCCCCC3)c2)cc1OC,·,-0.1,4.1,-1.5,11.6,-3.5,·,·,·
COc1ccc(-c2cc(-c3c(O)c(OC)c4occc4c3OC)[nH]n2)cc1OC,-1.7,-1.4,36.2,53.5*,10.1,50.2*,31.4*,·,45.0*
Oc1c(N=Nc2ccccn2)ccc2ccccc12,7.9,4.1,41.5*,52.8*,19.6,72.1*,53.2*,46.0*,75.6*

# Compound activity as filed in PubChem.
